# Laboratory results from PubChem BioAssay (NCATS).
# Records with an inconclusive call do not appear. Active and inactive are the calls of the source. The call rests on the fitted dose curve; in most records, active means well fitted activation curve with a large enough effect; inconclusive means small, poorly fitted or top-dose-only effect, or another doubt; inactive means no such curve, though single readings can be large or run the other way.
# Biological target: Rap guanine nucleotide exchange factor 3 (Homo sapiens) (UniProt O95398)
# Experiment: Counterscreen qHTS for agonist of cAMP-regulated guanine nucleotide exchange factor 3 (EPAC1) (AID 1645889); further: nearly all actives have a fitted effect of over 40% in size; on activation: % of control where 0% means no effect
# Details: EPAC1 Rap1B-BODIPY-GDP exchange, fluorescence; series mostly up to 154 µM; activation: at the top concentration
# Text: Assay Provider (PI): Xiaodong Cheng Ph.D. The University of Texas Medical Branch, […], TX MLPCN Grant: NS066510 In multi-cellular eukaryotic organisms, the effects of cAMP are transduced by two ubiquitously-expressed intracellular cAMP receptors, the classic protein kinase A/cAMP-dependent protein kinase (PKA/cAPK) and the more recently discovered exchange protein directly activated by cAMP/cAMP-regulated guanine nucleotide exchange factor (EPAC/cAMP-GEF). Both PKA and EPAC are ubiquitously expressed in all tissues, and an increase in intracellular cAMP levels will lead to the activation of both PKA and EPAC. Therefore, careful dissections of the individual role and relative contribution of EPAC and PKA within the overall cAMP signaling in various model systems are critical for further elucidating the mechanism of cAMP signaling. To date no EPAC-specific antagonists and agonist, as well as isoform-specific agonists have been reported, and developing EPAC-specific pharmacological probes to determine the physiological functions that EPAC play in the overall cAMP-mediated signaling remains a major challenge within the research field. Furthermore, identified regulators of EPAC may lead to new mechanism-based therapeutic strategies specifically targeting the EPAC / cAMP-signaling components as EPAC has been implicated to play important roles in major human pathological conditions such as diabetes, heart disease, and cancer. This qHTS will be used to screen the Molecular Libraries Small Molecule Repository (MLSMR) as a concentration-titration series using the NCGC unique quantitative screening (qHTS) platform to find activators for EPAC1. In addition, this assay will also be used as a counterscreen for the EPAC2 qHTS. This fluorescent based assay is developed and validated for EPAC1 that measures exchange using EPAC effector Rap1 complex with BODIPY-GDP, a GDP analog with a tethered fluorophores. Activators are identified by monitoring the change in fluorescence signal as the exchanged free BODIPY-GDP has a reduced fluorescence compared to Rap1-bound BODIPY-GDP. Increase in signal (activation) is the desired outcome for the EPAC1 agonist while no activity in this assay is desired for the EPAC2 agonist counterscreen. Reference: [1] de Rooij, J., Zwartkruis, F. J., Verheijen, M. H., Cool, R. H., Nijman, S. M., Wittinghofer, A., and Bos, J.L. (1998) Nature 396, 474-477. Kawasaki, H., Springett, G. M., Mochizuki, N., Toki, S., Nakaya, M., Matsuda, M., Housman, D. E., and Graybiel, A. M. (1998) Science 282, 2275-2279.
# EPAC1 Counterscreen PROTOCOL TABLE SEQUENCE No. (e.g., 1, 2, 3, etc.); […] (e.g., Cells, Incubation, Reagent, etc.); VALUE and DESCRIPTION. 1. Reagent. 3 uL. [1x] 250 nM Rap1B-BODIPY-GDP, and 50 uM GDP. 2a. Compound. 23 nL. Control 6,572 uM cAMP (working concentration). 2b, 2c. Compound. 23 nL. Control activator and inhibitor; 234 - 30,000 uM cAMP and 16.4 - 10,000 uM. 2d. Compound. 46 nL. MLSMR follow-up library; 0.64 - 10,000 uM. 3. Time. 15 sec, 1000rpm. Centrifuge. 4. Time. 5 min. Incubation at room temperature. 5. Detector. Fluorescence. (Read 1), Ex/Em = 480 nm / 540 nm. 6. Time. 30 min. Incubation at room temperature. 7. Detector. Fluorescence. (Read 2), Ex/Em = 480 nm/ 540 nm. 8. Reagent. 1uL. Dispense either [4x] 10 uM cAMP or buffer. 9. Time. 15 sec, 1000 rpm. Centrifuge. 10. Time. 5 min. Incubation at room temperature. 11. Detector. Fluorescence. (Read 3), Ex/Em = 480 nm / 540 nm. 12. Time. 30 min. Incubation at room temperature. 13. Detector. Fluorescence. (Read 4), Ex/Em = 480 nm / 540 nm. NOTES (numbers refer to Sequence numbers above; values are from representative experiments) 1. Medium-binding black solid-bottom Greiner plates (789176-F). Dispense 3 uL of [1x] 250 nM Rap1B-BODIPY-GDP, and 50 uM GDP into columns 1 to 48. 2a. Control compound cAMP (6,572 uM, column 3, rows 1 to 32) single pin-transferred for a [final] of 50 uM. 2b. […]
# Potency means the concentration at half of the fitted maximal effect.
SMILES,activation,Potency
O=S(=O)(O)c1ccc(N=NNc2ccc(Br)cc2)cc1,26.4% (inactive),
COc1ccc2c(c1)O[C@H](c1ccc3c(c1)OCO3)[C@@H](O)C2=O,17% [at 30.8 µM] (inactive),
O=C(Cc1ccccc1)Nn1c(O)c(/C=C2\C=Nc3ccccc32)sc1=S,,39.8 µM (active)
CC(=O)NC(c1ccccc1)c1nc(-c2cccs2)cs1 (stereo not given),4.35% (inactive),
Cc1nc2c(C(=O)NCc3ccccc3Cl)c[nH]n2c(=O)c1Cc1cccc(Cl)c1,24.2% (inactive),
CCC(=O)N(CCC(c1ccco1)C(C)C)Cc1ccccc1 (stereo not given),0.514% (inactive),
CCc1c(C2(O)CCCCC2)[nH]c2c(C(=O)OC)cc(Cl)cc12,-35.4% (inactive),
COC(=O)c1ccc2nc(-c3ccc(OC)c(OC)c3)c(Cc3ccccc3)n2c1,19.1% (inactive),
COc1ccc2noc3c2c1C(=O)c1ccccc1-3,,20 µM (active)
CC(=O)[C@@]1(O)Cc2c(O)c3c(c(O)c2[C@H](O[C@H]2C[C@H](N)[C@H](O)[C@H](C)O2)C1)C(=O)c1ccccc1C3=O,,12.6 µM (active)
O=C(O)CC/C(=C\c1ccc(N2CCCC2)c([N+](=O)[O-])c1)c1nc2ccccc2s1,-5.54% (inactive),
O=C(O)CN1C(=O)/C(=C\c2cc(Br)ccc2OCc2ccc(Cl)cc2)SC1=S,14.9% (inactive),
Cc1nc2ccccc2n2c(O)c(CC(=O)O)cc12,,44.7 µM (active)
O=C1C(=Cc2cn(-c3ccccc3)nc2-c2ccc(OCc3ccc(Cl)cc3)cc2)SC(=S)N1CCS(=O)(=O)O,,50.1 µM (active)
Oc1ccc(/C=N/Nc2ncnc3nc[nH]c23)cc1,4.78% [at 30.8 µM] (inactive),
COc1ccc(-c2ccc(C(=O)NCCN3CCOCC3)c3occc23)c(C)c1,11.8% (inactive),
O=C(COc1ccccc1/C=C\c1[nH]c(=O)[nH]c(=O)c1[N+](=O)[O-])Nc1ccccc1,7.06% [at 30.8 µM] (inactive),
CC(=Cc1ccccc1)C=C1SC(=S)N(CCCC(=O)Nc2ccc(C(=O)O)cc2)C1=O,-10.7% (inactive),
CCOC(=O)c1c(CC(C)C)csc1NC(C)=O,-10.8% (inactive),
Cc1[nH]c2ccc(C(=O)OC(C)C(=O)N(C)c3ccccc3)cc2c1C (stereo not given),19.3% (inactive),

SMILES,activation,Potency
CCCCc1ccc(NC(=O)CN2C(=O)C3CCCCC3C2=O)cc1 (stereo not given),-13.3% (inactive),
Cc1cc(C)n(Cc2ccc(C(=O)N/N=C/c3ccc(-c4ccc([N+](=O)[O-])cc4)o3)o2)n1,25.2% (inactive),
COc1ccc(S(=O)(=O)Nc2ccc3cn[nH]c3c2)cc1C,6.69% (inactive),
CCC(C)n1c(=N)c(C#N)cc2c(=O)n3ccccc3nc21 (stereo not given),-4.07% [at 30.8 µM] (inactive),
O=C(Nc1ccc2nc3n(c(=O)c2c1)CCCCC3)c1c(F)ccc([N+](=O)[O-])c1F,28.8% (inactive),
N#C/C(=C\c1ccc(OCc2ccc(C(=O)O)cc2)cc1)C(=O)N1CCOCC1,0.474% (inactive),
CCN1CCc2c(sc(NC(=O)Nc3ccc(Cl)c(Cl)c3)c2C(N)=O)C1,,112 µM (active)
COc1ccc(S(=O)(=O)Nc2ncccc2C)c2ccccc12,29.7% (inactive),
Cc1ccnc(NC(=O)C2CCN(S(=O)(=O)c3cccc(C(F)(F)F)c3)CC2)c1,-2.02% (inactive),
COc1ccc(C2=CC(=O)OC3(CCCCC3)O2)cc1,7.07% [at 30.8 µM] (inactive),
COc1ccc(C(=O)Nc2nc(-c3ccc([N+](=O)[O-])cc3)c(-c3ccc(OC)cc3)s2)cc1,,63.1 µM (active)
CC(=O)OCCNc1cc(N2CCN(C)CC2)c2noc3c2c1C(=O)c1ccccc1-3,3.98% (inactive),
Cn1c(N)c(C(=O)COC(=O)c2cc(-c3ccco3)nc3ccccc23)c(=O)n(C)c1=O,19.8% (inactive),
Cc1ccc(NC(=O)C2(C)CCN2CCc2ccccc2)cc1 (stereo not given),6.12% [at 30.8 µM] (inactive),
Cc1cc(C)c2cccc(N)c2n1,7.96% [at 30.8 µM] (inactive),
CCCCNC(=O)CN1CCN(c2ncc(NC(=O)c3ccc(Cl)cc3)cc2C(=O)O)CC1,25.7% (inactive),
CCCc1nc(SC2CCCC2)c2c(=O)n(C)c(=O)n(C)c2n1,-10.3% (inactive),
CCOc1ccccc1Cn1c(=O)oc2ccc(C)cc21,-8.63% (inactive),
Cc1ccc(NS(=O)(=O)c2ccc(C(=O)N3CC(C)CC(C)C3)cc2)cc1 (stereo not given),-4.34% (inactive),
O=C(CCC(=O)N1CCSc2ccccc21)NCc1cccc(Br)c1,10% [at 30.8 µM] (inactive),
